For 72 compounds, manual score results are on record in PubChem BioAssay AID623868 (Vanderbilt High Throughput Screening Facility, 2012).

About 760 (36%) of roughly 2,100 compounds were called active. Not all results are given here. Unmarked numbers belong to inactive results.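 Rule for the calls: active = thallium-flux fluorescence traces judged by eye to show enhanced or reduced glutamate response, manual score 1 or -1, so both directions (some results past the limit were not filed as active); inactive = the rest, including fluorescent or raised-baseline compounds.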

The assay in a line: thallium influx changes without GIRK channels – cell-based, HEK-293 rmGlu8, no GIRK, thallium flux, counter-screen for GIRK activator project, confirmation (AID 623868).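 Note: extra codes mark interference with 3 for fluorescent and 4 for baseline rise.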 The following applies: thallium flux fluorescence, at 10 µM, actives lie on both sides, codes: 1 enhancer, -1 blocker, 0 none, thallium stimulus containing EC20 glutamate. For orientation: A counterscreen serves to expose hits that act by an unwanted route or on another target.
For the compound `CC(=O)C1=C(C)NC(SCc2ccc(C#N)cc2)=C(C#N)C1c1ccco1` (configuration not stated), the manual score was 0.
In the case of `N#Cc1ccc(-c2csc(NC3=NCCCCC3)n2)cc1` it was 0; in that of `COc1ccc(C(C)N2CC34C=CC(O3)C(C(=O)OCC(C)C)C4C2=O)cc1` (configuration not stated), 0; in that of `CCn1nc(C(=O)OCC(=O)N2CCc3ccccc32)c2ccccc2c1=O`, -1 (active).
In the case of `Cc1cc(C)nc(N(C#N)Cc2ccc(Br)cc2)n1` it was 0; in that of `Cc1ccc(OCC(=O)Nc2ccc(C)c(S(=O)(=O)N3CCCCC3)c2)c([N+](=O)[O-])n1`, 0.
In the case of `Cc1cc(C)c2oc(-c3ccc(C)c(NC(=S)NC(=O)c4cccs4)c3)nc2c1` it was 1 (active); in that of `Cc1ccccc1CNC(=O)Nc1cccs1`, 0.
Consider `COc1ccc(/C=N/n2c(-c3cccs3)n[nH]c2=S)cc1`, for which the manual score was 1 (active).
Consider `O=C1CS/C(=N\C(=O)N2c3ccccc3Sc3ccccc32)N1`, for which the manual score was 0.
In the case of `O=C(Cc1ccccc1)Nc1nc(=O)c2ccccc2s1` it was 1 (active); in that of `O=c1c2ccccc2c(C=NCc2ccccn2)c(O)n1-c1ccccc1`, 0; in that of `COc1ccc2cc(C(=O)Nc3ccccc3)sc(=O)c2c1OC`, 0.
The result for `CCOC(=O)C1=C(CC)Nc2ccccc2N=C1NC(=O)c1ccc(S(=O)(=O)N(C)C)cc1` reads -0.5; that for `Cc1cccc2c(=O)cc(C)n(CC(=O)N3CCCCC3)c12`, -0.5; that for `CCN(CC)c1ccc(C(=O)NC(=S)N2CCN(Cc3ccc4c(c3)OCO4)CC2)cc1`, 1 (active).
The result for `S=C(NCc1cccs1)Nc1cccc(Cl)c1` reads 0.
As to `OC(CN1C2=NCCCN2c2ccccc21)c1ccc(Br)cc1` (configuration not stated), the manual score was 0.
Consider `CCOC(=O)CN1NC2(CCC(C(C)(C)C)CC2)NC1=S` (configuration not stated), for which the manual score was 0.
The result for `COc1ccc(N2CCCn3c2nc2c3c(=O)n(Cc3ccccc3F)c(=O)n2C)c(OC)c1` reads -1 (active); that for `CCOC(=O)C1=NN(C(=O)c2ccccc2)C(O)(c2ccc(C)cc2)C1` (configuration not stated), 1 (active); that for `C/C(=N\O)C(C)NC(=O)c1ccccc1` (configuration not stated), 0.
In the case of `O=C(NC(=S)N1CCc2ccccc21)c1ccccc1Br`, the manual score is 1 (active).
The result for `Cc1cccc(NC(=S)NNC(=O)c2sccc2C)c1` reads 1 (active).
The result for `O=C(Nc1nc2ccccc2s1)c1cc(-c2ccccc2)nn1-c1ccccc1` reads 0; that for `CNC(=S)N1CCN(c2ccc(OC)cc2)CC1`, 0.
In the case of `Cc1ccc(C(=O)CC(=O)COc2ccc(Cl)cc2C)cc1` it was 1 (active).
In the case of `O=C(NNC(=O)c1cccnc1SCc1cccc([N+](=O)[O-])c1)c1cccnc1`, the manual score was 0.
Consider `CCCN1C(=O)/C(=C/c2ccc(N3CCCC3)c(C)c2)NC1=S`, for which the manual score is 3.
The result for `CCOc1ccc(C(=O)NC(=S)N(Cc2ccccc2)Cc2ccccc2)cc1` reads 1 (active); that for `COc1cc(C(=S)N2CCCC2)cc(OC)c1OS(=O)(=O)c1ccc(NC(C)=O)cc1`, -1 (active); that for `Fc1ccccc1NC(=S)N/N=C/c1ccccc1Br`, 1 (active).
In the case of `CC(c1ccccc1)n1c(SCC(=O)N2CC(=O)Nc3ccccc32)nc2ccccc2c1=O` (configuration not stated), the manual score was 0.
On to `O=C(c1ccc(CS(=O)(=O)c2ccc(Br)cc2)o1)N1CCN(c2ncccn2)CC1`, for which the manual score was 0.
In the case of `Cc1ccc(SC(C)C(=O)Nc2ccc(S(=O)(=O)N3CCOCC3)cc2)cc1` (configuration not stated), the manual score is 0.
In the case of `Cc1ccc2oc(-c3cccc(NC(=S)NC(=O)c4cccs4)c3)nc2c1` it was 1 (active); in that of `COc1cccc(N(CC(=O)NCc2cccnc2)S(C)(=O)=O)c1`, 0.
Turning to `CCOc1ccc(-c2nc(-c3ccc(OC)c(OC)c3)no2)cc1OCC`, the manual score was 0.
Turning to `O=C(CSCC(=O)N1CCCCC1)Nc1nc(-c2ccc(Cl)s2)cs1`, the manual score is 0.
Regarding `CCOc1ccccc1N1CCN(S(=O)(=O)c2cccs2)CC1`, the manual score was 0.
As to `Fc1ccccc1NC(=S)NN(Cc1ccccc1)c1ccccc1`, the manual score was 0.
The result for `CC(=O)c1cccc(NC(=S)NC(=O)c2cccc(Cl)c2)c1` reads 1 (active); that for `Cn1c(=O)cc(OCCCC(=O)NCc2ccc3c(c2)OCO3)c2ccccc21`, 0; that for `Cn1cc(S(=O)(=O)Nc2ccc(F)cc2F)c(=O)n(C)c1=O`, 0.
In the case of `CC(C)n1c(NCc2c[nH]c3ccccc23)nc2ccccc21` it was 0; in that of `Cc1nn(CC(=O)Nc2ccc(Cl)c(S(=O)(=O)N(C)C)c2)c(C)c1[N+](=O)[O-]`, 0; in that of `COc1ccc(OC)c(C2C(C(=O)c3cc4ccccc4o3)=C(O)C(=O)N2c2cc(C)on2)c1` (configuration not stated), -1 (active).
The result for `CCN(CC)C(=O)COc1ccc2oc(C)c(C(=O)OC)c2c1` reads 0.
Take `CCNS(=O)(=O)c1cc(S(C)(=O)=O)ccc1Cl`: the manual score is 0.
Take `COc1ccc(CCC(=O)NCc2cnn(C)c2)cc1`: the manual score is 0.
The result for `O=C(NC(=S)N(Cc1ccccc1)Cc1ccccc1)c1ccccc1F` reads 1 (active).
Regarding `CC1CCCCN1CCCn1c(=S)[nH]c2ccccc2c1=O` (configuration not stated), the manual score was 0.
`CC1CCCCN1CC(=O)Nc1ccc(Oc2ccccc2)cc1` (configuration not stated): the manual score is 0.
As for `CC(=O)C1=C(C)NC(SCC(=O)c2ccc(Cl)cc2Cl)=C(C#N)C1c1ccco1` (configuration not stated), the manual score is -1 (active).
With `CN1/C(=C\C=C2/C(=O)Oc3ccccc3C2=O)C(C)(C)c2ccccc21`, the manual score is 3.
In the case of `O=S(=O)(Nc1ccccc1N1CCCCC1)c1ccc(Cl)s1`, the manual score was 1 (active).
As for `O=C(c1cccc(F)c1)N1CCN(C(=O)c2cc(-c3ccc(Cl)cc3Cl)on2)CC1`, the manual score is 0.
With `O=C(Nc1nc(=O)c2ccccc2s1)c1ccc(F)cc1`, the manual score was 1 (active).
Consider `CCOC(=O)c1ccc(N2C(=O)C(O)=C(C(C)=O)C2c2ccccc2)cc1` (configuration not stated), for which the manual score was -0.5.
In the case of `COc1cccc(-n2c(SCC(=O)NCCC3=CCCCC3)nc3n[nH]c(C)c3c2=N)c1` it was 0.
As to `O=C(/C=C/c1ccccc1)NC(NC(=S)Nc1cc(Cl)ccc1Cl)C(Cl)(Cl)Cl` (configuration not stated), the manual score is 0.
Regarding `CC(C)(C)C(=O)NC(=S)NNC(=O)c1sc2ccccc2c1Cl`, the manual score is 1 (active).
As to `CCCN(CCC)CCNC(=O)C(NS(=O)(=O)c1ccc2c(c1)CCC(=O)N2)c1ccccc1` (configuration not stated), the manual score was 0.
`COc1ccc(CNc2nc(-c3cccnc3)nn2C(=O)c2ccco2)cc1`: the manual score was -1 (active).
The result for `Cc1ccc(C)c2[nH]c(=O)c(CN(CCN3CCCC3)C(=O)Nc3ccc(F)cc3)cc12` reads 0.
Consider `CCCOC(=O)c1ccc(-c2c(C)noc2-c2ccc(OC)cc2O)o1`, for which the manual score was -1 (active).
The result for `CC(=O)c1c(C)[nH]c(C(=O)COc2cc(C)cc(C)c2)c1C` reads 0; that for `COC(=O)c1ccc(C(=O)OC)c(NC(=O)CSc2nc(-c3ccco3)cc(C(F)(F)F)n2)c1`, 0; that for `CCN(CC)S(=O)(=O)c1cc(NC(=O)Cn2cnc3ccccc3c2=O)ccc1C`, 0.
The result for `CC12CCC(C(=O)N(CSC(=S)N/N=C\c3ccccc3O)C1=O)C2(C)C` (configuration not stated) reads 1 (active); that for `CC1(C)Cc2c(sc3[nH]c(=S)n(Cc4ccccc4)c(=O)c23)CO1`, 1 (active); that for `CCC(c1nnnn1Cc1ccc(OC)cc1)N(CCCO)Cc1cc2cc3c(cc2[nH]c1=O)OCO3` (configuration not stated), 0.
